Experiment [1] concerns the target Sphingosine kinase 1 (Homo sapiens) (UniProt Q9NYA1). As to conditions: at 1 µM.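 Note: mean SPHK1 inhibition value reported from the GSK PKIS kinase panel screen.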
For experiment [2], the target named is T1, Sphingosine kinase 2 (Homo sapiens) (UniProt Q9NRA0).
T1 sequence (whole entry): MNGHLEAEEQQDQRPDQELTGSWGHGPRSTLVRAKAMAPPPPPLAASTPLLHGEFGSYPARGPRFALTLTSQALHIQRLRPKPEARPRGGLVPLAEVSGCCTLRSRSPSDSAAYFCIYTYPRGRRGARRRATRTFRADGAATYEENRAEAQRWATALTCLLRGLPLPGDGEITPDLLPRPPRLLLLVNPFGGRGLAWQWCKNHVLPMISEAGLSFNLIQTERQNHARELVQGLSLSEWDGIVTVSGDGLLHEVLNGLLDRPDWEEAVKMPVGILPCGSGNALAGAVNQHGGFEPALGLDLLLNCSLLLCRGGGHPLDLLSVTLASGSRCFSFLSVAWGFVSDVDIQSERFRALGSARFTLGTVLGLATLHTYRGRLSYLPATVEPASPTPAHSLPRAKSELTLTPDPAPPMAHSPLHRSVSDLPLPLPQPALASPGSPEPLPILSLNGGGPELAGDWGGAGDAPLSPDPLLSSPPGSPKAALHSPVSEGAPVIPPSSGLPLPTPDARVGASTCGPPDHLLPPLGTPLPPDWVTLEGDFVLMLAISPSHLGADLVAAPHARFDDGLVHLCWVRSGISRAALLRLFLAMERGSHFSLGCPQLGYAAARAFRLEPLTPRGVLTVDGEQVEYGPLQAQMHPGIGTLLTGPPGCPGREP
As to conditions: at 0.1 µM.

Experiment [3] deals with T1, Sphingosine kinase 2 (Homo sapiens). As to conditions: at 1 µM.
The target in experiment [4] is Casein kinase II subunit alpha (Homo sapiens) (UniProt P68400). As to conditions: at 0.1 µM.
Sequence of Casein kinase II subunit alpha (Homo sapiens) (P68400 whole entry, looked up): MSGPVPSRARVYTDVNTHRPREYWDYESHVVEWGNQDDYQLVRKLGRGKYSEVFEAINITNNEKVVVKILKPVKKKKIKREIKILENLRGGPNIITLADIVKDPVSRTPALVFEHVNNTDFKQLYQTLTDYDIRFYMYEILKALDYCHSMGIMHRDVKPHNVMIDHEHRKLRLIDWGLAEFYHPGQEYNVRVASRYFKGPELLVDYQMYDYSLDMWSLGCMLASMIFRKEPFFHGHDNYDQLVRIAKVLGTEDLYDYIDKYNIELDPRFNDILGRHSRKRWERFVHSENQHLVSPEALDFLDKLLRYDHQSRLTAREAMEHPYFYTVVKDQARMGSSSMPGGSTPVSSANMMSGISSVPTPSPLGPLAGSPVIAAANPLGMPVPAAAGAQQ
For experiment [5] the target is unchanged. As to conditions: at 1 µM.
Experiment [6] addresses T2, Inhibitor of nuclear factor kappa-B kinase subunit alpha (Homo sapiens) (UniProt O15111).
T2 sequence (whole entry): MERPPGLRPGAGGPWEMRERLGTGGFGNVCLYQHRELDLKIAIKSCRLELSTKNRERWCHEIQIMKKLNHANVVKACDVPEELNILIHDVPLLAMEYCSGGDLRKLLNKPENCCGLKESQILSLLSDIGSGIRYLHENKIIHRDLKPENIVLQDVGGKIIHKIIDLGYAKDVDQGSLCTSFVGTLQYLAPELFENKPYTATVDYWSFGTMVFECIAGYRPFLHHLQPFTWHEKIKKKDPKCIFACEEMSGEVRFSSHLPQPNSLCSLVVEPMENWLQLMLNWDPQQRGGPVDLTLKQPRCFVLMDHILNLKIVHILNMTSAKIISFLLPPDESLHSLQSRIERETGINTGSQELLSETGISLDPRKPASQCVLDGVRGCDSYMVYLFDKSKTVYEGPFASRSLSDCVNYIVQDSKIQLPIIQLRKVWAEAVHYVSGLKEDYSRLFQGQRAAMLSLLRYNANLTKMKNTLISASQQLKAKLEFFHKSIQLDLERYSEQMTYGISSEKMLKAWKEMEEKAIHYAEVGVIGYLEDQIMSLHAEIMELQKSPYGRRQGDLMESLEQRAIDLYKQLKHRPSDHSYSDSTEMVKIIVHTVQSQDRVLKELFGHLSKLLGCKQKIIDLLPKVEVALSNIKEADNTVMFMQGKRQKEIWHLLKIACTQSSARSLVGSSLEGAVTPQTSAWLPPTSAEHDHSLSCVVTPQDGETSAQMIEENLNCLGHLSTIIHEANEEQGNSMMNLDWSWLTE
As to conditions: at 0.1 µM.

The target in experiment [7] is T2, Inhibitor of nuclear factor kappa-B kinase subunit alpha (Homo sapiens). As to conditions: at 1 µM.
In experiment [8] the target is T3, Inhibitor of nuclear factor kappa-B kinase subunit beta (Homo sapiens) (UniProt O14920).
T3 sequence (whole entry): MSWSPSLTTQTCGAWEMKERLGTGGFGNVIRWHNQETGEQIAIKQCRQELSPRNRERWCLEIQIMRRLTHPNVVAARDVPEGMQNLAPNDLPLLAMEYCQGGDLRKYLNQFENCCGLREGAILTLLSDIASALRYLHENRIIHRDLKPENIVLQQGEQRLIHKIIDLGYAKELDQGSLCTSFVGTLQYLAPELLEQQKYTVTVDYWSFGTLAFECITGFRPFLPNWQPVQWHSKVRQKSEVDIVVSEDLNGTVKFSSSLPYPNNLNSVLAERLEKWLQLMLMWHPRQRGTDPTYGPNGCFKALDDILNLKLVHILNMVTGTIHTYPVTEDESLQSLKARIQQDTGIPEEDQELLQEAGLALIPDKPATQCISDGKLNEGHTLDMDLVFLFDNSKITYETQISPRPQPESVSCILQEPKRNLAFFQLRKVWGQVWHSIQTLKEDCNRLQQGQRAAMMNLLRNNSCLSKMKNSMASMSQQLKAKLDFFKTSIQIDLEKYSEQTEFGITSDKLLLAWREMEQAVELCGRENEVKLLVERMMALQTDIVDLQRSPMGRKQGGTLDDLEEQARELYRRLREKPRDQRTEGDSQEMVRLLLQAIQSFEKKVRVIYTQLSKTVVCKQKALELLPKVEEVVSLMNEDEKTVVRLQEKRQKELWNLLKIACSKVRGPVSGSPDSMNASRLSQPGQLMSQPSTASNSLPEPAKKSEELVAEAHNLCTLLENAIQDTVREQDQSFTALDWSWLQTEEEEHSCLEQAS
As to conditions: at 0.1 µM.

In experiment [9] the target is T3, Inhibitor of nuclear factor kappa-B kinase subunit beta (Homo sapiens). As to conditions: at 1 µM.
For experiment [10], the target named is T4, Inhibitor of nuclear factor kappa-B kinase subunit epsilon (Homo sapiens) (UniProt Q14164).
T4 sequence (whole entry): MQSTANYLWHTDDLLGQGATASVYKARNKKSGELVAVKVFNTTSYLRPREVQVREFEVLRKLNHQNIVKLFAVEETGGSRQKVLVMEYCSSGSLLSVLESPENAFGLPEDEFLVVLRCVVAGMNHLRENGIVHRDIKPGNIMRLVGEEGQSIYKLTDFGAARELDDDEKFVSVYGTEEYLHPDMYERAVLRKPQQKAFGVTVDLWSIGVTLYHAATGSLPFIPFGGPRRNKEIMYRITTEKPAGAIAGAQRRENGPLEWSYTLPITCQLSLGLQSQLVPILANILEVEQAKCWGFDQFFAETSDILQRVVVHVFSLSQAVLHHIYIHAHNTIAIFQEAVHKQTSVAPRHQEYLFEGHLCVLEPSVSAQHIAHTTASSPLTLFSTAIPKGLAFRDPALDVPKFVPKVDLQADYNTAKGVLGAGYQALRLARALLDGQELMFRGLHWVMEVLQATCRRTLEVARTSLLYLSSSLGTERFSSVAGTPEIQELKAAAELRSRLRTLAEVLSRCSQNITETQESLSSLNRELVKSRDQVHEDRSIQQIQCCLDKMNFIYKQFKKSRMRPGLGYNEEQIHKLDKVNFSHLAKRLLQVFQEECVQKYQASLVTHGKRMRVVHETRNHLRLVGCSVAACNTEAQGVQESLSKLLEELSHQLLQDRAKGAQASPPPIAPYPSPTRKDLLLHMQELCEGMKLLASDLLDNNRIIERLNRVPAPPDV
As to conditions: at 0.1 µM.

Experiment [11] deals with T4, Inhibitor of nuclear factor kappa-B kinase subunit epsilon (Homo sapiens). As to conditions: at 1 µM.
Experiment [12] concerns the target T5, Serine/threonine-protein kinase Nek1 (Homo sapiens) (UniProt Q96PY6).
T5 sequence (whole entry): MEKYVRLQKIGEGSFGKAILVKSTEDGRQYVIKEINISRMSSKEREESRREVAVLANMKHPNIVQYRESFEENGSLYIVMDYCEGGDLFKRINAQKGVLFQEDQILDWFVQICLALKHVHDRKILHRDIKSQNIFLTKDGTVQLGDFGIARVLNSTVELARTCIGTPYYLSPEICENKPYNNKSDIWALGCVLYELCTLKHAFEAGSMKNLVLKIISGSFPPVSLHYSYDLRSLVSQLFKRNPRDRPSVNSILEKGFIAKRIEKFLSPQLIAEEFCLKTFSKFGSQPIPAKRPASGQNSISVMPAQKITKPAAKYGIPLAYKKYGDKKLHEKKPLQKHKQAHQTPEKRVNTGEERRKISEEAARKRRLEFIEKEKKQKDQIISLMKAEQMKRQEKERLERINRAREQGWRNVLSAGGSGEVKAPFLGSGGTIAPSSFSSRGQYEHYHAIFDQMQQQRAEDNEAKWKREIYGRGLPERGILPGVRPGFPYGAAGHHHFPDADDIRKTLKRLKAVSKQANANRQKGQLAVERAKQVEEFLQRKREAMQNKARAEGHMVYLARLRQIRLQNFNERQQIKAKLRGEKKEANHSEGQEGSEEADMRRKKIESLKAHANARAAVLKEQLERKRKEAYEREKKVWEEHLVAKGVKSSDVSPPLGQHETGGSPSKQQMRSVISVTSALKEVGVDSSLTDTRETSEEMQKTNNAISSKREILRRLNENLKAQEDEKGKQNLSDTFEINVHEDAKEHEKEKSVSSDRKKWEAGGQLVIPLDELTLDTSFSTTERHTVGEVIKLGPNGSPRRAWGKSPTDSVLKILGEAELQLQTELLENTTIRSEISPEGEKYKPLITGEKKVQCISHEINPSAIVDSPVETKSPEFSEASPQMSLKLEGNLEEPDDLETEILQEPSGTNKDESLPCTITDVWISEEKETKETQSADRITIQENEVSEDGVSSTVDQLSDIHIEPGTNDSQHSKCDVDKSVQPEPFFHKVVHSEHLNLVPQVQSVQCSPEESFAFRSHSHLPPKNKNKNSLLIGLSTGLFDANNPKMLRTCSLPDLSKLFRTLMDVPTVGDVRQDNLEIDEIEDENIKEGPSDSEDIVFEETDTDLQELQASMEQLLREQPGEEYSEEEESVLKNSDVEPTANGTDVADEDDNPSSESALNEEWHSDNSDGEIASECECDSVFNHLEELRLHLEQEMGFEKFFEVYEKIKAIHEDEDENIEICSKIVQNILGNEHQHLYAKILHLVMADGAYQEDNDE
As to conditions: at 0.1 µM.

The target in experiment [13] is T5, Serine/threonine-protein kinase Nek1 (Homo sapiens). As to conditions: at 1 µM.
The target in experiment [14] is T6, Serine/threonine-protein kinase Nek2 (Homo sapiens) (UniProt P51955).
T6 sequence (whole entry): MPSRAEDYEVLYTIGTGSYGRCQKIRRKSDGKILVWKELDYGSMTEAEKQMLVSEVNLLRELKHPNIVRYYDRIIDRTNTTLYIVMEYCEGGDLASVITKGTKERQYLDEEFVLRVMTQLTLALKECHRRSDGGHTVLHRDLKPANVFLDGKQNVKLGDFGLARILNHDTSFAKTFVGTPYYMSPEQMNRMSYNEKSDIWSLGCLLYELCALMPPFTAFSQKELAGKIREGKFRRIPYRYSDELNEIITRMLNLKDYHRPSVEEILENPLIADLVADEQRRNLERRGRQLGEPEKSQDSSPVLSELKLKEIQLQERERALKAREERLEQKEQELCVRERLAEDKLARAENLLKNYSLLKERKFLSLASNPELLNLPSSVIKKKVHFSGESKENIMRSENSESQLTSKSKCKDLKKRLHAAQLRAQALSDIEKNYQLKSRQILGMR
As to conditions: at 0.1 µM.

For experiment [15], the target named is T6, Serine/threonine-protein kinase Nek2 (Homo sapiens). As to conditions: at 1 µM.
Experiment [16] concerns the target Serine/threonine-protein kinase Nek6 (Homo sapiens) (UniProt Q9HC98). As to conditions: at 0.1 µM.
The target is the same in experiment [17]. As to conditions: at 1 µM.
Experiment [18] has as its target Serine/threonine-protein kinase Nek7 (Homo sapiens) (UniProt Q8TDX7). As to conditions: at 0.1 µM.
For experiment [19] the target is unchanged. As to conditions: at 1 µM.
In experiment [20] the target is T7, Serine/threonine-protein kinase Nek9 (Homo sapiens) (UniProt Q8TD19).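 Note: reported value is the mean percent inhibition of NEK9.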
T7 sequence (whole entry): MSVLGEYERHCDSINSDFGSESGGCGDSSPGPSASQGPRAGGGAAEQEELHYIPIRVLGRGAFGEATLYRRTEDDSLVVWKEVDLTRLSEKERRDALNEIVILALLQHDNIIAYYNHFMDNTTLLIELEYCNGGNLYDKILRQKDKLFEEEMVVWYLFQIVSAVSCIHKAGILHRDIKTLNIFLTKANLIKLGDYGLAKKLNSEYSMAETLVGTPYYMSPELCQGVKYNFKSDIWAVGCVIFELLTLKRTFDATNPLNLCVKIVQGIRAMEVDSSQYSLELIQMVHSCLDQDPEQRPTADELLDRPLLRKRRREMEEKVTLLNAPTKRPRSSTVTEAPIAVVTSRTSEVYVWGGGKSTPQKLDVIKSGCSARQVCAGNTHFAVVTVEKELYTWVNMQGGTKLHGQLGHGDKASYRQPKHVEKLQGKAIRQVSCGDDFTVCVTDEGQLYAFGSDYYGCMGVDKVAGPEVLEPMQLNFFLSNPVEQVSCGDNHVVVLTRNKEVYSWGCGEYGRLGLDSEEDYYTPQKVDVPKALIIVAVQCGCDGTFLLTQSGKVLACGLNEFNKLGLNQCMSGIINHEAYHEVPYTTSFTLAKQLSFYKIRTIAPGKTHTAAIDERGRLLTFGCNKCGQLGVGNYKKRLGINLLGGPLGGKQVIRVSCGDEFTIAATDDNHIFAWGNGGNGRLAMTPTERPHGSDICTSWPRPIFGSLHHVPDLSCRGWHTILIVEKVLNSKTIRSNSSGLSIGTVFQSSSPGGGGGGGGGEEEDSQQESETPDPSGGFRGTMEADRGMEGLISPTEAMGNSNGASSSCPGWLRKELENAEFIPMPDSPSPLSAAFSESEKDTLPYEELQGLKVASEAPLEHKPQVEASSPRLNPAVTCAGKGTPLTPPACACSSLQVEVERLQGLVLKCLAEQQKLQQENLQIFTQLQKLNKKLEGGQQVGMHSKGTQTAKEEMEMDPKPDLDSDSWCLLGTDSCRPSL
As to conditions: at 0.1 µM.

The results in this text go back to ChEMBL document CHEMBL1961873, “Compounds: GSK PKIS; Assays: Nanosyn kinase panel” (2012).

The structures appear in SMILES notation.

Sequence of Serine/threonine-protein kinase Nek7 (Homo sapiens) (Q8TDX7 whole entry, looked up): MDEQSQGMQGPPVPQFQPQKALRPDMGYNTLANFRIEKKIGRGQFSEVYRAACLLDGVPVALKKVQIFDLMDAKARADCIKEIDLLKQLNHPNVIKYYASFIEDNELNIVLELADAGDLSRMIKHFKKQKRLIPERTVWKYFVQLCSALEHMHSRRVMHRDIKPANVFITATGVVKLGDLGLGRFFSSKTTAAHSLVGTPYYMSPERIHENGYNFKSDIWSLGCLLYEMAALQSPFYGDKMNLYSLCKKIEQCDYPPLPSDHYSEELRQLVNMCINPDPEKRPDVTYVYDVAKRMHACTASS
Sequence of Serine/threonine-protein kinase Nek6 (Homo sapiens) (Q9HC98 whole entry): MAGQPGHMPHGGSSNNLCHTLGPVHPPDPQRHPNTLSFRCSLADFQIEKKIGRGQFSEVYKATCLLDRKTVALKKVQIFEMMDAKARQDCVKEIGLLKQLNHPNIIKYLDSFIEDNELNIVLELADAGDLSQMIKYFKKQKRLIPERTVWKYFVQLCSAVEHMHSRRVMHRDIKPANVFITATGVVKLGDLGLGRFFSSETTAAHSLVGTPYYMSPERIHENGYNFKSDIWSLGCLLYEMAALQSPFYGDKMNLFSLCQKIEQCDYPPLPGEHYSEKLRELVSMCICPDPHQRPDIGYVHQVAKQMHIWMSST
Sequence of Sphingosine kinase 1 (Homo sapiens) (Q9NYA1 whole entry): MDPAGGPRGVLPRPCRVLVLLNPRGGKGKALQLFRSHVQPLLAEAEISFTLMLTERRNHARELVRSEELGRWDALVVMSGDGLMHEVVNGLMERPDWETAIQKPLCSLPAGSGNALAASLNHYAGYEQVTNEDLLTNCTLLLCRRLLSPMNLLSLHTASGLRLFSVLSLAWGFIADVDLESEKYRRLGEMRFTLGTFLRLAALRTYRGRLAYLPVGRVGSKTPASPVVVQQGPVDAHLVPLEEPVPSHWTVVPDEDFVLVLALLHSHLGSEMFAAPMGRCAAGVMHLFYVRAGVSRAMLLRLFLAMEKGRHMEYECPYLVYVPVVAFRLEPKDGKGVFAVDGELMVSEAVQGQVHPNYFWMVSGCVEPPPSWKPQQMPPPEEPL

By inhibition is commonly meant the change of the read-out against control, counted positive when it falls. For the molecule `O=C(O[C@H]1CN[C@H](C#Cc2cc3ncnc(Nc4ccc5c(ccn5Cc5cc(F)ccc5F)c4)c3s2)C1)N1CCOCC1`, the inhibition was -2.46% in experiment [1]; 0% in experiment [2]; 1.37% in experiment [3]; 7.47% in experiment [4]; 0.25% in [5]; 8.85% in experiment [6]. The inhibition came out at 10.1% in experiment [7]; 7.42% in experiment [8]; 9.24% in experiment [9]; 6.23% in experiment [10]; 3.8% in experiment [11]; 2.94% in experiment [12]. The inhibition was 1.91% in experiment [13]; 2.01% in experiment [14]; 7.68% in [15]; 4.81% in experiment [16]; 1.23% in experiment [17]; 4.67% in experiment [18]. Also, the inhibition in [19] worked out at 3.63%; in experiment [20], 4.24%.
